The results in this text go back to paper PMC5892938, “SARNAclust: Semi-automatic detection of RNA protein binding motifs from immunoprecipitation data”.

Whole data set: some 11,000 sequences, median “log2 fold change” near 0.00022, cut for the highest 2% near 0.34. Some of the results follow.

The assay addresses GST-SBP-SLBP (stem-loop binding protein) (Homo sapiens, UniProt Q14493 1-270). In words: targeted RNA Bind-n-Seq; RBNS binding buffer: 25 mM Tris pH 7.5, 150 mM KCl, 3 mM MgCl2, 0.1% Tween, 0.5 mg/mL BSA, 1 mM DTT; 27 nM protein, 750 pM RNA pool; temperature not stated; high values mean tight binding. The settings on record: protein: recombinant; tags: N-terminal GST and SBP (pGEX6P1-SBP); structured_RNA. The method in brief:
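Read counts per sequence supply the binding signal, defined as the DEseq fold change on a binary-logarithm scale. These counts came from RNA of a designed, T7-transcribed oligo pool at 750 pM that bound 27 nM of GST-SBP-tagged protein, made in Rosetta(DE3) pLysS E. coli and glutathione-purified, in RBNS binding buffer. The bound RNA was reverse transcribed with a 10-nucleotide barcoded primer, PCR-amplified and sequenced on a MiSeq with 200-cycle paired-end reads, then processed with FLASH and HISAT2 and collapsed by barcode.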
“GGUCACGUCUCAAUCAACUCUCAAGAGGGGGGGAAAACCCCUUUGCCCUCCAAAUCAACAGCUCGCAGUCAAG”: the binding signal was found to be 0.327 ± 0.445 log2 fold change. With “GGUCACGUCUCAAUCAACUCCAAAGAGGGGGGGAAAACCCCUUUGCCCUCAAUAUCAACAGCUCGCAGUCAAG”, the binding signal stood at 0.359 ± 0.439 log2 fold change.

For “GGUCACGUCUCAAUCAACUCCAAAGAGGGGGGGAAAACCCCUUUGCCCUCAUUCUCAACAGCUCGCAGUCAAG”, the binding signal came out at 0.342 ± 0.438 log2 fold change. “GGUCACGUCUCAAUCAACUCCAAAGAGGGGGGGAAAACCCCUUUGCCCUCGAAAUCAACAGCUCGCAGUCAAG”: the binding signal is 0.347 ± 0.378 log2 fold change. Turning to “GGUCACGUCUCAAUCAACUCCAAAGAGGGGGGGAAAACCCCUUUGCCCUCCAAUUCAACAGCUCGCAGUCAAG”, the binding signal came to 0.304 ± 0.412 log2 fold change. As to “GGUCACGUCUCAAUCAACUCUCUAGAGGGGGGGAAAACCCCUUUGCCCUCAUCCUCAACAGCUCGCAGUCAAG”, the binding signal is 0.441 ± 0.424 log2 fold change. On to “GGUCACGUCUCAAUCAACUCUCUAGAGGGGGGGAAAACCCCUUUGCCCUCGAAAUCAACAGCUCGCAGUCAAG”, for which the binding signal was found to be 0.342 ± 0.443 log2 fold change.

For “GGUCACGUCUCAAUCAACUCUCUCGAGGGGGGGAAAACCCCUUUGCCCUCAACAUCAACAGCUCGCAGUCAAG”, the binding signal was 0.307 ± 0.399 log2 fold change.

With “GGUCACGUCUCAAUCAACUCUCUCGAGGGGGGGAAAACCCCUUUGCCCUCAAAAUCAACAGCUCGCAGUCAAG”, the binding signal was 0.354 ± 0.38 log2 fold change.

As to “GGUCACGUCUCAAUCAACUCACAAGAGGGGGGGAAAACCCCUUUGCCCUCAUCCUCAACAGCUCGCAGUCAAG”, the binding signal is 0.34 ± 0.422 log2 fold change. As for “GGUCACGUCUCAAUCAACUCUCUAGAGGGGGGGAAAACCCCUUUGCCCUCGUCAUCAACAGCUCGCAGUCAAG”, the binding signal was 0.374 ± 0.381 log2 fold change. On to “GGUCACGUCUCAAUCAACUCAUUCGAGGGGGGGAAAACCCCUUUGCCCUCAUCAUCAACAGCUCGCAGUCAAG”, for which the binding signal worked out at 0.363 ± 0.407 log2 fold change. Take “GGUCACGUCUCAAUCAACUCUCUAGAGGGGGGGAAAACCCCUUUGCCCUCCGUUUCAACAGCUCGCAGUCAAG”: the binding signal is 0.354 ± 0.438 log2 fold change. Consider “GGUCACGUCUCAAUCAACUCCUAAGAGGGGGGGAAAACCCCUUUACCCUCACUAUCAACAGCUCGCAGUCAAG”, for which the binding signal was found to be 0.433 ± 0.43 log2 fold change. “GGUCACGUCUCAAUCAACUCCUAAGAGGGGGGGAAAACCCCUUUACCCUCCGCAUCAACAGCUCGCAGUCAAG”: the binding signal worked out at 0.313 ± 0.425 log2 fold change.

Regarding “GGUCACGUCUCAAUCAACUCCUAAGAGGGGGGGAAAACCCCUUUACCCUCAAUCUCAACAGCUCGCAGUCAAG”, the binding signal worked out at 0.429 ± 0.444 log2 fold change. With “GGUCACGUCUCAAUCAACUCCUAAGAGGGGGGGAAAACCCCUUUACCCUCGUCCUCAACAGCUCGCAGUCAAG” the figure was 0.382 ± 0.439 log2 fold change; with “GGUCACGUCUCAAUCAACUCCUUAGAGGGGGGGAAAACCCCUUUGCCCUCGAAUUCAACAGCUCGCAGUCAAG”, 0.379 ± 0.448 log2 fold change; with “GGUCACGUCUCAAUCAACUCUUUAGAGGGGGGGAAAACCCCUUUGCCCUCAACUUCAACAGCUCGCAGUCAAG”, 0.318 ± 0.415 log2 fold change. As to “GGUCACGUCUCAAUCAACUCUAUAGAGGGGGGGAAAACCCCUUUGCCCUCGAAUUCAACAGCUCGCAGUCAAG”, the binding signal was determined as 0.377 ± 0.432 log2 fold change.

“GGUCACGUCUCAAUCAACUCUUUAGAGGGGGGGAAAACCCCUUUGCCCUCGAAUUCAACAGCUCGCAGUCAAG”: the binding signal amounted to 0.388 ± 0.441 log2 fold change. As for “GGUCACGUCUCAAUCAACUCUCACGAGGGGGGGAAAACCCCUUUGCCCUCACUUUCAACAGCUCGCAGUCAAG”, the binding signal came to 0.351 ± 0.41 log2 fold change. For the sequence “GGUCACGUCUCAAUCAACUCAUAAGAGGGGGGGAAAACCCCUUUGCCCUCAAUCUCAACAGCUCGCAGUCAAG”, the binding signal turned out to be 0.373 ± 0.408 log2 fold change.

“GGUCACGUCUCAAUCAACUCAAAAGAGGGGGGGAAAACCCCUUUGCCCUCACAAUCAACAGCUCGCAGUCAAG”: the binding signal worked out at 0.31 ± 0.383 log2 fold change. Turning to “GGUCACGUCUCAAUCAACUCUCAAGAGGGGGGGAAAACCCCUUUGCCCUCGUAAUCAACAGCUCGCAGUCAAG”, the binding signal was 0.452 ± 0.411 log2 fold change.

For “GGUCACGUCUCAAUCAACUCAAAAGAGGGGGGGAAAACCCCUUUGCCCUCACUUUCAACAGCUCGCAGUCAAG”, the binding signal was determined as 0.573 ± 0.412 log2 fold change. With “GGUCACGUCUCAAUCAACUCUCACGAGGGGGGGAAAACCCCUUUGCCCUCAAUUUCAACAGCUCGCAGUCAAG” the figure was 0.305 ± 0.454 log2 fold change; with “GGUCACGUCUCAAUCAACUCUCAAGAGGGGGGGAAAACCCCUUUGCCCUCAACAUCAACAGCUCGCAGUCAAG”, 0.531 ± 0.415 log2 fold change. As to “GGUCACGUCUCAAUCAACUCUCAAGAGGGGGGGAAAACCCCUUUGCCCUCCAUGUCAACAGCUCGCAGUCAAG”, the binding signal was 0.411 ± 0.415 log2 fold change. As for “GGUCACGUCUCAAUCAACUCACACGAGGGGGGGAAAACCCCUUUGCCCUCAACAUCAACAGCUCGCAGUCAAG”, the binding signal was determined as 0.529 ± 0.425 log2 fold change. Then “GGUCACGUCUCAAUCAACUCUCAAGAGGGGGGGAAAACCCCUUUGCCCUCACUUUCAACAGCUCGCAGUCAAG”, with 0.453 ± 0.436 log2 fold change; and “GGUCACGUCUCAAUCAACUCCUAAGAGGGGGGGAAAACCCCUUUGCCCUCACUUUCAACAGCUCGCAGUCAAG”, with 0.38 ± 0.429 log2 fold change; and “GGUCACGUCUCAAUCAACUCAAUCGAGGGGGGGAAAACCCCUUUGCCCUCACUUUCAACAGCUCGCAGUCAAG”, with 0.594 ± 0.435 log2 fold change. Take “GGUCACGUCUCAAUCAACUCCUAAGAGGGGGGGAAAACCCCUUUGCCCUCAUUCUCAACAGCUCGCAGUCAAG”: the binding signal stood at 0.335 ± 0.447 log2 fold change.

“GGUCACGUCUCAAUCAACUCUAAAGAGGGGGGGAAAACCCCUUUGCCCUCACUAUCAACAGCUCGCAGUCAAG”: the binding signal worked out at 0.331 ± 0.434 log2 fold change. As to “GGUCACGUCUCAAUCAACUCUAAAGAGGGGGGGAAAACCCCUUUGCCCUCACUUUCAACAGCUCGCAGUCAAG”, the binding signal worked out at 0.415 ± 0.443 log2 fold change.
